# Test results: PubChem BioAssay AID602336 (NMMLSC, 2012)
# This is one part of the list. Calls of active or inactive are those of the source. Rule as the data show it: active = inhibition above about 25%; inactive = the rest.
# Tested on: Botulinum neurotoxin type F light chain protease (Clostridium botulinum)
# Assay: BoNT/F light chain protease inhibitors, confirmation, biochemical, flow cytometry, cherry pick 2 (AID 602336)
# Details: multiplex microsphere protease cleavage assay, at 10 µM, stronger effect = higher value
row,Compound,inhibition
1,Cc1ccc(CNC(=O)c2cccc3c2C(=O)c2ccc(N4CCC(C)CC4)cc2S3(=O)=O)cc1,6.1% (inactive)
2,CC(=O)OCCN(CCCn1c(-c2ccncc2)nc2ccccc21)c1nc(-c2ccc(C)cc2)cs1,4% (inactive)
3,O=C(CN1CCN(c2ccccc2O)CC1)NC(=O)NCc1ccccc1,-4.3% (inactive)
4,Cc1cc2ccccc2n1CCNC(=O)COc1ccc2ccccc2c1,-12.9% (inactive)
5,Cc1cc2cc(CNC(=O)c3ccc(S(=O)(=O)N4CCOCC4)cc3)ccc2[nH]1,-10.8% (inactive)
6,CCOc1ncccc1C(=O)OCC(=O)c1c[nH]c2ccccc12,3% (inactive)
7,O=C(OCC(=O)c1c[nH]c2ccccc12)c1cccc(O)c1,-3.8% (inactive)
8,COc1ccc(-c2cc3c(c4c2ccn4C)C2CCC3C2)cn1 (stereo not drawn),4.4% (inactive)
